Here are results for seven molecules from ChEMBL document CHEMBL1961873, “Compounds: GSK PKIS; Assays: Nanosyn kinase panel” (2012).

For test [1], the target named is Casein kinase I isoform gamma-2 (Homo sapiens) (UniProt P78368). The note with it: at 1 µM.
The target of test [2] is Casein kinase I isoform gamma-3 (Homo sapiens) (UniProt Q9Y6M4). Particulars: at 0.1 µM.
Test [3] has the same target. The note with it: at 1 µM.
In test [4] the target is Cyclin-dependent kinase 1 (Homo sapiens) (UniProt P06493). Particulars: at 0.1 µM.
Test [5] shares this target. The note with it: at 1 µM.
Test [6] addresses Cyclin-dependent kinase 2 (Homo sapiens) (UniProt P24941). Particulars: at 0.1 µM.
The target is the same in test [7]. Particulars: at 1 µM.
Test [8] has the same target. The note with it: at 0.1 µM. The source holds these as a separate data set.
For test [9] the target is unchanged. Particulars: at 1 µM. The source holds these as a separate data set.
Test [10] addresses T1, CDK3/Cyclin E (Homo sapiens) (UniProt P24864+Q00526). The note with it: at 0.1 µM.
In test [11] the target is T1, CDK3/Cyclin E (Homo sapiens). Particulars: at 1 µM.
Test [12] has as its target Cyclin-dependent kinase 4 (Homo sapiens) (UniProt P11802). Particulars: at 0.1 µM.
Test [13] shares this target. The note with it: at 1 µM.
In test [14] the target is Cyclin-dependent kinase 5 (Homo sapiens) (UniProt Q00535). Particulars: at 0.1 µM.
The target is the same in test [15]. Particulars: at 1 µM.
Test [16] deals with Cyclin-dependent kinase 6 (Homo sapiens) (UniProt Q00534). Particulars: at 0.1 µM.
Test [17] shares this target. The note with it: at 1 µM.
The target of test [18] is Dual specificity protein kinase CLK2 (Homo sapiens) (UniProt P49760). Particulars: at 0.1 µM.
For test [19] the target is unchanged. The note with it: at 1 µM.
Test [20] deals with Dual specificity protein kinase CLK3 (Homo sapiens) (UniProt P49761). Particulars: at 0.1 µM.

Each structure is given as a SMILES string.

Chain of Cyclin-dependent kinase 6 (Homo sapiens) (Q00534 whole entry): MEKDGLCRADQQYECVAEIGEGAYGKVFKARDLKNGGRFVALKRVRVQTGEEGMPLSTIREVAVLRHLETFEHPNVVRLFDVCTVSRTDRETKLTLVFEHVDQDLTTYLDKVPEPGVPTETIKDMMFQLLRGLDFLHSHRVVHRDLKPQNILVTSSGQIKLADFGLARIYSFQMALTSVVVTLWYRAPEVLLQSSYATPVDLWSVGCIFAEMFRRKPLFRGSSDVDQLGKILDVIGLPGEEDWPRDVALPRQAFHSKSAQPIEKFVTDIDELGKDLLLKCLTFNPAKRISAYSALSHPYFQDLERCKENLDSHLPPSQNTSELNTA
T1 sequence (P24864 whole entry, looked up): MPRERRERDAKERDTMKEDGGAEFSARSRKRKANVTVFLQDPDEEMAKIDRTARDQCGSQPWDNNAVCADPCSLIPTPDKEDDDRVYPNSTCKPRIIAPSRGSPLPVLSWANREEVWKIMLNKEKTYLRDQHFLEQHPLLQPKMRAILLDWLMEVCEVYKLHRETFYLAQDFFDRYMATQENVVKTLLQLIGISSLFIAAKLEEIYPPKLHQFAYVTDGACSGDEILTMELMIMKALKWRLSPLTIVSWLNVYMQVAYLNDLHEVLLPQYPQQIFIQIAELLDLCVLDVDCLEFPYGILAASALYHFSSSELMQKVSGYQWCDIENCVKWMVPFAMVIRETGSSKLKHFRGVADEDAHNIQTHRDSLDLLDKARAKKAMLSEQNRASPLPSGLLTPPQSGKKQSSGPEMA
T1 sequence (Q00526 whole entry, looked up): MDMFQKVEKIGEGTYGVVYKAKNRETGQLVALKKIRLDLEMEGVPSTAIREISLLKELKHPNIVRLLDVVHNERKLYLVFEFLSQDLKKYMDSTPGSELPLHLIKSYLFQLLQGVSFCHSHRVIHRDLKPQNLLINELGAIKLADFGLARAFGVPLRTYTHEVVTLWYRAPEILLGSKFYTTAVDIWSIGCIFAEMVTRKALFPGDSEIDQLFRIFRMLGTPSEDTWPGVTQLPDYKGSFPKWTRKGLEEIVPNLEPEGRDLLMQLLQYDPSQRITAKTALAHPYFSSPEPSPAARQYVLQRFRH
Chain of Dual specificity protein kinase CLK3 (Homo sapiens) (P49761 whole entry, looked up): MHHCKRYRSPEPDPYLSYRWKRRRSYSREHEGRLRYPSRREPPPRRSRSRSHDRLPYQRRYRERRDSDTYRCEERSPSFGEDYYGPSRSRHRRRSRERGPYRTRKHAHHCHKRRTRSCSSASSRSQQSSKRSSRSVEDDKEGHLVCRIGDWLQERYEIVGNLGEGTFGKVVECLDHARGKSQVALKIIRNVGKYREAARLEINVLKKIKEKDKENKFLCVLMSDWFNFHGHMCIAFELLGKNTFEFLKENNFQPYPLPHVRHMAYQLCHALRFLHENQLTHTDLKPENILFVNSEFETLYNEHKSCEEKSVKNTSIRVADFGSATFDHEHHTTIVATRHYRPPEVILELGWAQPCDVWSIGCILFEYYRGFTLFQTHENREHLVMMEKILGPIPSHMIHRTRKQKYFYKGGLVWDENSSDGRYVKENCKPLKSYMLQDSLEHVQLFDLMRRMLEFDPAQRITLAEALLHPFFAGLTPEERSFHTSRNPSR
Chain of Cyclin-dependent kinase 1 (Homo sapiens) (P06493 whole entry, looked up): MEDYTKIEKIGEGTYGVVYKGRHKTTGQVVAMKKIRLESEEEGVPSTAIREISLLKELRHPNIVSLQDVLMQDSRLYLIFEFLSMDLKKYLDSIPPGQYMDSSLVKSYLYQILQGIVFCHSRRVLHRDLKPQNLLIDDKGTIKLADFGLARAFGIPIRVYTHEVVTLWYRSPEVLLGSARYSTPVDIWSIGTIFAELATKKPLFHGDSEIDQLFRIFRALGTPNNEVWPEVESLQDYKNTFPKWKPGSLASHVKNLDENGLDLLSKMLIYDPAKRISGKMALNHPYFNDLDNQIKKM
Chain of Casein kinase I isoform gamma-3 (Homo sapiens) (Q9Y6M4 whole entry, looked up, canonical isoform): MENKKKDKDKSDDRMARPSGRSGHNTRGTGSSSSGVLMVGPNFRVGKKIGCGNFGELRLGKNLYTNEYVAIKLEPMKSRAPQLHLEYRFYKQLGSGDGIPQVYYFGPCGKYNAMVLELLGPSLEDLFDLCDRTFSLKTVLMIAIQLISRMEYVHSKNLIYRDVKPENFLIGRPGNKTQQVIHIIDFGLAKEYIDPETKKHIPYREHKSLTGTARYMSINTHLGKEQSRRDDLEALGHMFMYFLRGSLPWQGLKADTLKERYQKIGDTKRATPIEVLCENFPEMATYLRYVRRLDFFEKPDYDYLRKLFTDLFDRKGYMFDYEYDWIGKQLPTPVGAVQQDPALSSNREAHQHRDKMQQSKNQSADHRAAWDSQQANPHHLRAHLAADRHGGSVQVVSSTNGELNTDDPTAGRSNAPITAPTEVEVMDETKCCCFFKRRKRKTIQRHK
Chain of Cyclin-dependent kinase 5 (Homo sapiens) (Q00535 whole entry, looked up): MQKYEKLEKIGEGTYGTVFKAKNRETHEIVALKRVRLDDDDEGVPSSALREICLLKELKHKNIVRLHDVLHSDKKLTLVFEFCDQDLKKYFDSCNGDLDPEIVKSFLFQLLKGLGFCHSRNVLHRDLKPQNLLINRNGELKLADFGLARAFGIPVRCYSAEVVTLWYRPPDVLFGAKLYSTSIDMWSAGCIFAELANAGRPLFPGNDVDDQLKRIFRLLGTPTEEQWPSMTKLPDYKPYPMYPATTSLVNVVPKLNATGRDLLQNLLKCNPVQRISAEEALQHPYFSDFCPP
Chain of Dual specificity protein kinase CLK2 (Homo sapiens) (P49760 whole entry, looked up): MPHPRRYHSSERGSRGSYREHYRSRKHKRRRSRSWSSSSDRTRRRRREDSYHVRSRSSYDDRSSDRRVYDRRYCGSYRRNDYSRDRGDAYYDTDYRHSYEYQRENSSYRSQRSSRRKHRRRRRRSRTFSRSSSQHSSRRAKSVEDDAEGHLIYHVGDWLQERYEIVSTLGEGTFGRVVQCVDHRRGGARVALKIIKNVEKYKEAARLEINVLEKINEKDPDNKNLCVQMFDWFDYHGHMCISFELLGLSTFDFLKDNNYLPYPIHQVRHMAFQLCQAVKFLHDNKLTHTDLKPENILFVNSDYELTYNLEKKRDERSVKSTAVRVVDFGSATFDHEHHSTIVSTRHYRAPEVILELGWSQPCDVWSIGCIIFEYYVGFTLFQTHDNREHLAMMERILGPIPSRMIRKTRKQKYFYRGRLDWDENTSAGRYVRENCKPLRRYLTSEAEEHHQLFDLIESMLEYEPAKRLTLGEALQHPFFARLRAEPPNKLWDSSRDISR
Chain of Cyclin-dependent kinase 4 (Homo sapiens) (P11802 whole entry): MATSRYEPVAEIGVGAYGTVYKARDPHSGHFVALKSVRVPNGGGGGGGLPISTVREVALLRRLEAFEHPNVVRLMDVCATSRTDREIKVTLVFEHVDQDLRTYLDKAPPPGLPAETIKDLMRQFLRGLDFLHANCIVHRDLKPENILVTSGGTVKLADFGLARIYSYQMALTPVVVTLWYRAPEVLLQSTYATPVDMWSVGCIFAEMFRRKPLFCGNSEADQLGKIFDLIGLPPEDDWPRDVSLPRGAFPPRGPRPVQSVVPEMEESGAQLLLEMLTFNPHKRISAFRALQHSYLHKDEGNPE
Chain of Casein kinase I isoform gamma-2 (Homo sapiens) (P78368 whole entry, looked up, canonical isoform): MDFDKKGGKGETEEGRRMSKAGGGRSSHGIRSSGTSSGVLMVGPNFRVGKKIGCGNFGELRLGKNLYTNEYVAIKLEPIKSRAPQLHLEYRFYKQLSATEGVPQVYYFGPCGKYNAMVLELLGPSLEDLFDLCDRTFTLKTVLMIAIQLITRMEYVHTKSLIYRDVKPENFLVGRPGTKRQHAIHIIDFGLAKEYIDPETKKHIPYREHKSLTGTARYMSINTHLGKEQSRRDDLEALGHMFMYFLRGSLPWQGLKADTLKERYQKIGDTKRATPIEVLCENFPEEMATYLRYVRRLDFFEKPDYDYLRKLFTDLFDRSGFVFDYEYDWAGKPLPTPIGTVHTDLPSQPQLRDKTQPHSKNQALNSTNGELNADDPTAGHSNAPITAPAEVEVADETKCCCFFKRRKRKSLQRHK

A word on the inhibition: it is the drop in the measured response relative to a control, in per cent. On to `NS(=O)(=O)c1cccc(Nc2cc(-c3ccc(F)cc3)n[nH]2)c1`, for which the inhibition is 4.87% in test [1]; 1.83% in test [2]; 4.57% in test [3]; 0.79% in test [4]; 9.28% in [5]; 2.32% in [6]. The inhibition stood at 11.1% in test [7]; 7.11% in test [8]; 28.4% in [9]; 10.6% in [10]; 36.7% in test [11]; 1.88% in [12]. The inhibition came to 10% in [13]; 5.52% in test [14]; 31.4% in [15]; 10.5% in [16]; 52.5% in test [17]; 1.65% in test [18]. Further, the inhibition in test [19] came to 1%; in test [20] it was 1.43%.

For the molecule `Cc1ccc(NC(=O)CC2CC2)cc1-c1ccc(C(=O)NCC2CC2)cc1`, the inhibition in test [1] is 2.91%; in [2], 0.5%; in [3] it was 2.08%; in [4] it was -0.23%; in [5], 0.76%; in [6] it was -1.15%. Further, the inhibition is -1.13% in test [7]; 1.18% in test [8]; 2.92% in [9]; 1.73% in test [10]; -2.46% in test [11]; 1.69% in test [12]. Besides, the inhibition in test [13] came out at 2.18%; in test [14], 0.04%; in test [15], 0.76%; in test [16], 1.72%; in test [17], 1.87%; in test [18], 0.47%. Moreover, the inhibition in test [19] was found to be 0.08%; in test [20], 1.44%.

For `COc1cccc(-n2ncc3c(N/N=C/c4ccc(C)cc4)ncnc32)c1`, the inhibition was found to be 12% in test [1]; 6.01% in [2]; 8.48% in test [3]; 4.4% in test [4]; 8.17% in test [5]; 5.82% in [6]. Moreover, the inhibition in test [7] is 11%; in [8], 2.46%; in test [9], 7.81%; in test [10], -3.32%; in test [11], -1.25%; in test [12], 3.51%. Besides, the inhibition in [13] is 7.43%; in test [14], 2.17%; in [15], 6.59%; in [16], -2.39%; in [17] it was -0.54%; in test [18], -0.41%. The inhibition was determined as 6.42% in [19] and 1.22% in test [20].

Take `CN(c1ccc(NC(=O)Nc2ccc(OC(F)(F)F)cc2)cc1)c1ccnc(Nc2cccc(S(N)(=O)=O)c2)n1`: the inhibition in test [1] is 2.66%; in test [2], 1.74%; in test [3] it was 2.37%; in test [4], -0.1%; in [5], 5.09%; in [6], 0.55%. For the same molecule, the inhibition in [7] was 14.4%; in [8], 1.2%; in test [9], 7.47%; in test [10], -0.62%; in test [11] it was 3.98%; in test [12] it was 0.85%. Besides, the inhibition in test [13] was 6.76%; in test [14] it was 0.45%; in [15] it was 5.8%; in test [16] it was 2.09%; in test [17], 27.4%; in test [18], 1.61%. Besides, the inhibition in test [19] is -2.84%; in [20], 0.59%.

Regarding `Nc1ccc(C#Cc2cncnc2Nc2ccc(OCc3cccc(F)c3)c(Cl)c2)cc1`, the inhibition in [1] came out at 2.65%; in [2], 2.45%; in [3], 2.75%; in test [4], 1.11%; in test [5], 1.87%; in test [6], 1.4%. Moreover, the inhibition in [7] is 1.57%; in test [8], 2.14%; in test [9], 3.31%; in test [10], -0.93%; in test [11] it was -1.01%; in [12] it was 1.19%. The inhibition in [13] is 3.75%; in test [14] it was 0.23%; in test [15], 1.65%; in [16], -2.6%; in test [17], 0.37%; in test [18] it was 0.14%. The inhibition in test [19] is -1.31%; in [20], 0.75%.

With `CC(C)c1ccc2c(c1)NC(=O)/C2=N/Nc1ccc(S(N)(=O)=O)cc1`, the inhibition in test [1] worked out at 0.09%; in test [2], 1.05%; in test [3], 0.02%; in test [4], 2.52%; in test [5], 6.84%; in test [6], 5.99%. Besides, the inhibition in test [7] came out at 28.9%; in test [8], 3.16%; in test [9] it was 18.9%; in test [10], 1.54%; in [11] it was 6.26%; in [12], 0.37%. Further, the inhibition was 7.65% in test [13]; 1.59% in test [14]; 5.95% in test [15]; 3.38% in [16]; 28.6% in [17]; -0.26% in [18]. Further, the results for the inhibition in [19] and in test [20] were -1.61% and -0.29%, respectively.

Take `NS(=O)(=O)c1ccc(NC=C2C(=O)Nc3ccc4ncsc4c32)cc1`: the inhibition in test [1] was determined as 19.5%; in test [2] it was 6.11%; in test [3], 26.3%; in test [4], 40.7%; in [5] it was 69.5%; in [6] it was 89.1%. The inhibition in test [7] amounted to 109%; in test [8], 74.3%; in test [9], 76.7%; in test [10] it was 69.4%; in test [11], 97.8%; in test [12], 46.4%. The inhibition in test [13] came to 71.3%; in test [14], 68.2%; in test [15] it was 74.7%; in [16], 52.8%; in test [17] it was 77.7%; in test [18] it was 28.3%. Besides, the inhibition in test [19] is 80%; in test [20] it was 3.57%.
